Results filed as inconclusive are left out. A call without a number means that no potency is given here. The source holds several records for some structures; these can differ, active in one and inactive in another. The source made the active and inactive calls. Calls follow the shape of the dose curve; as a rule, active = well fitted curve in the direction sought with a large enough effect; inconclusive = small, poorly fitted or top-dose-only effect, or another doubt; inactive = no such curve, though single readings can be large; an effect the other way counts as inactive or inconclusive.
Potency is read from the fitted curve at half-maximal effect.

Sequence of Metallo-beta-lactamase type 2 (Klebsiella pneumoniae) (C7C422 whole entry, looked up): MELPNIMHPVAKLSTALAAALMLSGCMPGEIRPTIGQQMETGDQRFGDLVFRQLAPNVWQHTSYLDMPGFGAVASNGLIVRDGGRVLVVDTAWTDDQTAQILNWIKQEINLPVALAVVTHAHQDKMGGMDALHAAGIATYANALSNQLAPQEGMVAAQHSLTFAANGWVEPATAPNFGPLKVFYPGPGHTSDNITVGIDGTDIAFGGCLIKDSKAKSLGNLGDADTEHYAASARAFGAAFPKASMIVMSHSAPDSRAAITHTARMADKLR
Sequence of Glutathione peroxidase 1 (Homo sapiens) (P07203 whole entry, looked up): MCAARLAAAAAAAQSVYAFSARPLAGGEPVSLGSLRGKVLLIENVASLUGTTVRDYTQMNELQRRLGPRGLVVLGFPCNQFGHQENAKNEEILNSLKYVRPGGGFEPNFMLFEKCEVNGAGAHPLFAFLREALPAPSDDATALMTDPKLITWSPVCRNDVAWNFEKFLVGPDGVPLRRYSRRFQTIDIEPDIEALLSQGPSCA

One experiment concerns the target Metallo-beta-lactamase type 2 (Klebsiella pneumoniae) (UniProt C7C422). Nature of the experiment: qHTS to identify inhibitors of the New Delhi Metallo-beta-lactamase (NDM): assay validation screen against the NCATS LOPAC Collection (AID 1794843). As to conditions: NDM-1 enzyme, nitrocefin hydrolysis, absorbance 485 nm; series mostly up to 38.4 µM. In short, it runs like this: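 NDM-1 at 2 nM final in 50 mM HEPES pH 7.0, 1 uM ZnSO4, 0.01% Tween20, preincubated with LOPAC compounds pinned in DMSO; 50 uM nitrocefin (stock) added. Hydrolysis read as absorbance at 485 nm in the plateau phase.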
(In general: Quantitative high-throughput screening tests each substance at several concentrations.)
`CN(C)CCC(c1ccccc1)c1ccccn1` (configuration not stated): the Potency result was “inactive”.
On the same count and under the same terms, then `CC1=C(/C=C/C(C)=C/C=C/C(C)=C/C(=O)Nc2ccc(O)cc2)C(C)(C)CCC1`, with “inactive”.
Still for that read-out and setting: in the case of `O=C(O)CCc1nc(-c2ccccc2)c(-c2ccccc2)o1` it was “inactive”.
As for `CC(C)NCC(O)COc1cccc2[nH]ccc12` (configuration not stated), the Potency result is “inactive”.
The same measure, in the same setting: in the case of `CC/C(=C(\c1ccccc1)c1ccc(OCCN(C)C)cc1)c1ccccc1` it was 14.1 µM (active) and inactive; in that of `NC(N)=Nc1nc(CSCC/C(N)=N/S(N)(=O)=O)cs1`, “inactive”.
On the same count and under the same terms, then `Clc1ccc(C(c2ccc(Cl)cc2)n2cc[n+](CC(OCc3ccc(Cl)cc3Cl)c3ccc(Cl)cc3Cl)c2)cc1` (configuration not stated), with “inactive”; and `COc1ccccc1N1CCN(CCCNc2cc(=O)n(C)c(=O)n2C)CC1`, with “inactive”; and `CCN(CC)C(=O)c1ccc(O)c(OC)c1`, with “inactive”.
`CCN(CC)CCNC(=O)c1ccc(N)cc1`: the Potency entry is “inactive”.
Consider `CC(=O)O[C@]1(C(C)=O)CC[C@H]2[C@@H]3C=C(Cl)C4=CC(=O)[C@@H]5C[C@@H]5[C@]4(C)[C@H]3CC[C@@]21C`, for which the Potency result is “inactive”.
Still for that read-out and setting: then `Clc1ccc(Cn2c(CN3CCCC3)nc3ccccc32)cc1`, with “inactive”.
The same measure, in the same setting: then `CCN1CCC[C@H]1CNC(=O)c1cc(S(N)(=O)=O)ccc1OC`, with “inactive”; and `COC(=O)[C@@H]1[C@H]2C[C@H]3c4[nH]c5ccccc5c4CCN3C[C@@H]2CC[C@@H]1O`, with “inactive”.
Still for that read-out and setting: then `CCCNC(=O)NS(=O)(=O)c1ccc(Cl)cc1`, with “inactive”.

The target in another experiment is Glutathione peroxidase 1 (Homo sapiens) (UniProt P07203). The experiment in a line: Primary qHTS Assay for Inhibitors of Recombinant Selenoprotein Glutathione Peroxidase 1 (GPX1) (AID 1845191). Also: nearly all actives have a fitted effect of over 65% in size. The following applies: recombinant GPX1, GR-coupled NADPH fluorescence, 15 min; series mostly up to 48.8 µM. In short, it runs like this:
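NADPH consumption tracked by fluorescence at 340/450 nm between t=0 and t=15 min, room temperature. Final mix: 10 nM GPX1, 100 nM glutathione reductase, 1 mM GSH, 0.5 mM NADPH, 0.5 mM cumene hydroperoxide, 0.01% BSA; 30 min compound–enzyme preincubation.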
Regarding `CN(C)CCC(c1ccccc1)c1ccccn1` (configuration not stated), the Potency result is “inactive”.
Still for that read-out and setting: then `CC1=C(/C=C/C(C)=C/C=C/C(C)=C/C(=O)Nc2ccc(O)cc2)C(C)(C)CCC1`, with “inactive”; and `O=C(O)CCc1nc(-c2ccccc2)c(-c2ccccc2)o1`, with “inactive”; and `O=c1cc(-c2cccc3c2Sc2ccccc2S3)oc(N2CCOCC2)c1`, with “inactive”.
The same measure, in the same setting: then `CC(C)NCC(O)COc1cccc2[nH]ccc12` (configuration not stated), with “inactive”; and `CC/C(=C(\c1ccccc1)c1ccc(OCCN(C)C)cc1)c1ccccc1`, with “inactive”; and `CCCCCNC(=O)N1CCC(CN(Cc2ccc(Cl)cc2)Cc2ccc([N+](=O)[O-])s2)C1` (configuration not stated), with 2050 nM (active).
The same measure, in the same setting: in the case of `O=c1cc(N2CCOCC2)oc2c(-c3cccc4c3sc3ccccc34)cccc12` it was “inactive”.
Turning to `N[C@@]1(C(=O)O)CS(=O)(=O)[C@H]2[C@H](C(=O)O)[C@H]21`, the Potency result is “inactive”.
`Clc1ccc(C(c2ccc(Cl)cc2)n2cc[n+](CC(OCc3ccc(Cl)cc3Cl)c3ccc(Cl)cc3Cl)c2)cc1` (configuration not stated): the Potency result is “inactive”.
On to `CO[C@@H](C(=O)N1Cc2[nH]nc(NC(=O)c3ccc(N4CCN(C)CC4)cc3)c2C1)c1ccccc1`, for which the Potency entry is “inactive”.
Same read-out and setting: in the case of `COc1ccccc1N1CCN(CCCNc2cc(=O)n(C)c(=O)n2C)CC1` it was “inactive”.
Regarding `Cc1cnc(C(=O)O)c[n+]1[O-]`, the Potency entry is “inactive”.
Consider `CCN(CC)C(=O)c1ccc(O)c(OC)c1`, for which the Potency result was “inactive”.
For the compound `O=c1cc(-c2ccccc2)oc2cc(O)c(O)c(O)c12`, the Potency entry is “inactive”.
Still for that read-out and setting: in the case of `CCN(CC)CCNC(=O)c1ccc(N)cc1` it was “inactive”; in that of `Cc1ccc(F)c(NC(=O)Nc2ccc(-c3cccc4[nH]nc(N)c34)cc2)c1`, “inactive”; in that of `CC[C@@]1(O)C[C@H](O[C@H]2C[C@H](N(C)C)[C@H](O[C@H]3C[C@H](O)[C@H](O[C@H]4CCC(=O)[C@H](C)O4)[C@H](C)O3)[C@H](C)O2)c2c(cc3c(c2O)C(=O)c2c(O)cccc2C3=O)[C@@H]1C(=O)OC`, “inactive”.
As to `O=C(O)Cc1cccc2ccccc12`, the Potency result is “inactive”.
Still for that read-out and setting: then `CC(C)(Cc1ccc2ccccc2c1)NC[C@@H](O)COc1cccc(Cl)c1C#N`, with “inactive”.
On the same count and under the same terms, then `O=C(O)c1c(Cl)c(Cl)c(Cl)c(Cl)c1-c1c2cc(I)c(=O)c(I)c-2oc2c(I)c(O)c(I)cc12`, with “inactive”; and `CC(=O)O[C@]1(C(C)=O)CC[C@H]2[C@@H]3C=C(Cl)C4=CC(=O)[C@@H]5C[C@@H]5[C@]4(C)[C@H]3CC[C@@]21C`, with “inactive”; and `Clc1ccc(Cn2c(CN3CCCC3)nc3ccccc32)cc1`, with “inactive”.
Regarding `CCN1CCC[C@H]1CNC(=O)c1cc(S(N)(=O)=O)ccc1OC`, the Potency result was “inactive”.
The same measure, in the same setting: in the case of `CC1(C)Cc2c(sc(NC(=S)NC(=O)c3ccccc3)c2C(=O)O)CO1` it was “inactive”.
On the same count and under the same terms, then `CCOC(CN1C(=O)[C@](CC(=O)Nc2ccc(C)cc2)(NC(=O)Nc2ccc(C)cc2)c2ccccc21)OCC`, with “inactive”; and `COC(=O)[C@@H]1[C@H]2C[C@H]3c4[nH]c5ccccc5c4CCN3C[C@@H]2CC[C@@H]1O`, with “inactive”; and `COC1CCC(N(C(=O)C2CCC(C)CC2)c2cc(C3=CCCCC3)sc2C(=O)O)CC1` (configuration not stated), with “inactive”.
The same measure, in the same setting: then `COc1ccc(-c2cc(=O)c3c(O)cc(O)cc3o2)cc1O`, with “inactive”; and `O=C(NOCC(O)CO)c1cc(Br)c(F)c(F)c1Nc1ccc(I)cc1F` (configuration not stated), with “inactive”; and `CCc1ccc(OCc2ccccc2C(=O)Nc2ccc3nc(C)cc(N)c3c2)cc1`, with “inactive”.
For the compound `N[C@H](CSC(c1ccccc1)(c1ccccc1)c1ccccc1)C(=O)O`, the Potency result was “inactive”.
The same measure, in the same setting: then `N#C[C@H]1C[C@H]2C[C@@H]2N1C(=O)[C@@H](N)C12CC3CC(CC(O)(C3)C1)C2`, with “inactive”; and `CCCCCCCCCCCC1=C(O)C(=O)C=C(O)C1=O`, with “inactive”.
In the case of `COc1ccc(-n2c(C)c([N+](=O)[O-])c3ccc(O)cc32)cc1`, the Potency entry is “inactive”.
Turning to `CCCNC(=O)NS(=O)(=O)c1ccc(Cl)cc1`, the Potency result is “inactive”.
Consider `N#Cc1ccc(NC(=O)Nc2ccccc2Br)c2n[nH]nc12`, for which the Potency entry was “inactive”.

(Values after PubChem BioAssay (NCATS).)
